AmpC inh detg: inhibitors of E. coli AmpC beta-lactamase with detergent; AmpC hydrolysis of nitrocefin, absorbance 480 nm, 0.01% Triton; Potency, µM (titrated, usually from 114 µM), for inactives: at the highest dose activity change, negative = inhibition, hits mostly inhibitors; 370,000 compounds, 0.041% hits;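 note: potency is the fitted concentration of half-maximal effect; 0% = no-compound wells and -100% = no-enzyme wells; nearly all actives have a fitted effect of over 25% in size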
Target sequence (P00811 whole entry, looked up): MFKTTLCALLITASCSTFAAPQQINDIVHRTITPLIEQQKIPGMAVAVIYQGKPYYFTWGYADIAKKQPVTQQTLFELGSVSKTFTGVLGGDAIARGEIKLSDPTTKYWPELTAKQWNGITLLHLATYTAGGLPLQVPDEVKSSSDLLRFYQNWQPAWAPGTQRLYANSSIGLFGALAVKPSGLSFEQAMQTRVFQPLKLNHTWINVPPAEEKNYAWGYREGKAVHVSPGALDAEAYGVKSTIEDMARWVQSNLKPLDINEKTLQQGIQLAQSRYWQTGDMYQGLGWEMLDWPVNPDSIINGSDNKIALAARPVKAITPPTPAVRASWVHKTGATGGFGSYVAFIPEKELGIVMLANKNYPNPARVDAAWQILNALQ
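20 mM phosphate pH 7.0 + 0.01% (detergent screen) or 0.0001% Triton X-100; 5.3 nM AmpC reagent; cpd preinc 15 min RT; nitrocefin (800 uM stock) to start; A480 q20 s × 4 min; Activity was normalised to no-enzyme and no-compound control wells.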
Shiga inhibitor: Shiga toxin inhibition; Vero cells, Shiga toxin protein synthesis inhibition reporter; inhibition, % at 38.7 µM; 290,000 compounds, 9.2% hits; AID 2315; in the data active = inhibition mostly above about 28%, no sharp cut-off; inactive = mostly below about 43%; note: 0% is about no effect
Cycloheximide cs: affects cycloheximide protein synthesis inhibition readout, counter-screen | max response, % | cell reporter, cycloheximide protein synthesis inhibition counterscreen | 300,000 compounds, 12% hits; in the data active = max response mostly above about 13%, no sharp cut-off; inactive = mostly below about 14%; note: read at 38.3 µM for the half of the compounds with a filed dose; 0% is about no effect
SARS PLpro yeast: blocks SARS-CoV papain-like protease in a yeast assay | AID 485353 | 330,000 compounds, 0.19% hits | Potency, µM (series often up to 32.9 µM), for inactives: top-dose activity, positive = growth rescue, actives largely listed as activators | S. cerevisiae expressing SARS-CoV PLpro, growth rescue; calls by dose curve; note: potency is the fitted concentration of half-maximal effect; 0% is about no effect; nearly all actives have a fitted effect of over 55% in size
AMA1 RON2 block: disrupts binding of P. falciparum AMA1 to RON2; AlphaScreen AMA1-biotinylated RON2 peptide binding; Potency, µM (highest dose often 58.2 µM), for inactives: at the top dose activity change, negative = inhibition, most hits filed as inhibitors; 360,000 compounds, 0.2% hits; AID 720542;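 note: potency is the fitted concentration of half-maximal effect; 0% = vehicle wells and -100% = peptide control; nearly all actives have a fitted effect of over 45% in size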
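AMA1 (3D7) with his tag at 25 nM final met compounds first, then biotinylated RON2 peptide at 25 nM; detection used donor plus acceptor beads, 10 µg/mL apiece, read by AlphaScreen after 30 min at room temperature.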
AmpC inh no detg: blocks E. coli AmpC beta-lactamase in detergent-free assay. 330,000 compounds, 0.52% hits. AmpC nitrocefin hydrolysis, absorbance 480 nm, 0.0001% Triton. Potency, µM (highest dose often 57.1 µM), without a hit: top-dose activity change, negative = inhibition, actives largely listed as inhibitors. P00811;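 note: potency is the fitted concentration of half-maximal effect; plate controls were no compound for no effect and no enzyme for full effect; nearly all actives have a fitted effect of over 20% in size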
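20 mM phosphate pH 7.0 + 0.01% (detergent screen) or 0.0001% Triton X-100; 5.3 nM AmpC reagent; cpd preinc 15 min RT; nitrocefin (800 uM stock) to start; A480 q20 s × 4 min; Activity was normalised to no-enzyme and no-compound control wells.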
An asterisk follows results filed as active; ? = inconclusive; nt = no result given; + = active, no number; [ ] = dose if it differs, or a comment. The sample as a whole holds a higher share of hits than the screen did. Unless noted, calls come from the whole dose curve; as a rule, active = well fitted curve in the direction sought with a large enough effect; inconclusive = small, poorly fitted or top-dose-only effect, or another doubt; inactive = no such curve, though single readings can be large; an effect the other way counts as inactive or inconclusive.

SMILES	AmpC inh detg	Shiga inhibitor	Cycloheximide cs	SARS PLpro yeast	AMA1 RON2 block	AmpC inh no detg
O=c1c2ccccc2nc2n1CCC2	-7.6%	3.5	-4.3	-0.1%	-21.5%	-2.8%
Cc1cccc(C(=O)NNC(=O)CCn2nnc3ccccc32)c1	1.7%	3.5	-1.4	1.2%	8.1%	-14.9%
COc1ccc(NC(=O)c2cc(=O)c3ccccc3o2)cn1	-14.9%	-2.5	-0.7	1.7%	16.0%	-12.6%
O=C(CNC(=O)c1ccco1)OCc1c(F)cccc1Cl	?	8.1	19.5*	6.4%	-7.0%	-27.1%
Cc1ccc(S(=O)(=O)N(C)c2ccc(OCC(=O)Nc3nc4c(ccc5ccccc54)s3)cc2)cc1	?	2.4	2.3	-2.5%	-12.4%	-49.4%
CC(C)(C)c1ccc(S(=O)(=O)NCc2ccc(C(=O)NCC3CCCO3)cc2)cc1 (stereo not drawn)	-0.7%	-10.4	-1.4	2.7%	8.6%	221.9%
O=C1NC[C@@H](CCCCN2C[C@H](Cc3ccc(O)cc3)N(CC3CCCCC3)C(=O)C2=O)N(Cc2ccccc2)C1=O	nt	nt	nt	nt	32.1%	nt
Cc1nc2sccn2c(=O)c1S(=O)(=O)Nc1ccc(N2CCN(C(=O)C(C)C)CC2)cc1	-9.1%	-12.1	1.6	-3.7%	-5.5%	26.1%
CCN1C(=Nc2ccc(Cl)cc2)SC/C1=C\C(=O)OC	-9.9%	19.9	21.8*	1.2%	-2.8%	-8.2%
CC(NC(=O)c1ccc2c(c1)CCN2S(C)(=O)=O)c1ccccc1 (stereo not drawn)	18.1%	nt	nt	nt	nt	nt
CSc1nnc(-c2sc(-c3ccccc3)nc2C)n1C	-9.7%	55.2	12.2*	-1.1%	0.4%	-16.2%
COc1ccc(C2CC2/C(=N/O)c2ccccc2)cc1 (stereo not drawn)	?	44.9	31.2*	-4.2%	5.7%	-28.2%
COC(CNC(=S)Nc1ccc([N+](=O)[O-])cc1)OC	-3.6%	+	14.1*	18.6%	-2.7%	-10.2%
c1ccc(Nc2nnc(-c3cccc4ccccc34)o2)cc1	-6.2%	54.1*	35.6*	-1.2%	15.2%	-25.4%
CC(=O)N1CC(=O)N=C1SCC(=O)Nc1nc(C)c(-c2ccccc2)s1	-7.1%	36.9*	33.1*	0.8%	-11.3%	6.1%
CCOc1ccc(-c2cn(CCC#N)cn2)cc1	-3.2%	18.3	14.5*	3.0%	0.3%	-21.4%
O=C(O)c1ccccc1-c1ccc(/C=C2\SC(=O)N(c3ccccc3)C2=O)o1	-10.8%	nt	14.8*	-5.9%	-3.2%	-11.9%
N#CC1=C(N)N2C(=C(C#N)C13CCCC3)Nc1ccccc12	5.1%	50.5*	8.8*	-0.5%	28.2%	-30.3%
COC(=O)CSc1nc(N)c2c3c(sc2n1)CCCC3	-12.0%	46.1	16.0*	-5.3%	2.4%	11.4%
Fc1ccc(-c2ccc(CNCCSc3nnnn3-c3ccccc3)o2)cc1	3.4%	nt	nt	nt	nt	nt
Cc1ccc(Cl)c(OCC(=O)Nc2cccnc2)c1	4.5%	104.6*	58.4*	-0.9%	-9.2%	-7.7%
COc1ccccc1NC(=O)c1ccc2c(c1)OCO2	-2.9%	81.7*	49.8*	-5.9%	-4.7%	-18.3%
CCSc1nnc(NC(=O)/C=C/c2ccco2)s1	-4.3%	116.7*	30.1*	0.6%	-1.3%	-47.7%
COc1ccc(NC(=O)Cc2c[nH]c3ccccc23)cc1S(=O)(=O)N1CCOCC1	-2.2%	3.2	1.3	3.1%	0.1%	-23.1%
CCn1cnc2cc(NCc3nc4ccccc4n3C)ccc21	-1.0%	59.0*	26.0*	-6.3%	-7.6%	-16.3%
SMILES	AmpC inh detg	Shiga inhibitor	Cycloheximide cs	SARS PLpro yeast	AMA1 RON2 block	AmpC inh no detg
CC1(C)Cc2c(c(-c3ccco3)nc3n[nH]c(N)c23)CO1	-0.7%	11.0	5.6	6.1%	3.4%	-15.8%
Cc1ccc2oc(-c3cccc(NC(=O)c4ccc(Br)o4)c3)nc2c1	-4.2%	38.0	25.6*	8.6%	-15.4%	-29.2%
COc1ccccc1-c1cc(C(=O)N2CCN(c3ccccc3OC)CC2)no1	-11.8%	-8.4	12.3	-15.2%	-13.3%	129.9%
COc1cc(NC(=O)c2ccccc2[N+](=O)[O-])ccc1NC(=O)C(C)C	-9.2%	-6.4	-3.4	-3.0%	-5.2%	-6.2%
CCOc1ccc(CN2CCN(Cc3nc(C(C)C)cs3)CC2CCO)cc1 (stereo not drawn)	11.2%	-10.7	-2.9	0.2%	10.4%	152.9%
O=C1c2ccccc2C(=O)N1c1cccc(-c2nc3ccccc3o2)c1	-4.1%	3.0	0.5	-3.6%	5.3%	-7.2%
COc1ccc(Oc2cnn(-c3ccccc3)c(=O)c2Br)cc1	-7.2%	8.6	4.6	-1.0%	13.0%	-3.1%
O=C(c1ccco1)N1CCCN(Cc2nc(-c3ccc4c(c3)OCO4)no2)CC1	-13.4%	17.3	6.7	-0.9%	-6.4%	40.0%
CC(=O)c1cccc(N(CC(=O)Nc2ccc(F)cc2F)S(C)(=O)=O)c1	0.6%	50.5*	29.6*	nt	32.1%	nt
CC(C)C(=O)N1CCN(c2ccccc2NC(=O)COc2ccc(C3CCCCC3)cc2)CC1	-0.7%	-12.5	1.5	-7.7%	-20.2%	54.7%
Oc1ccc(/C=N/NC(=S)Nc2cccnc2)cc1	-2.1%	81.5*	48.2*	-1.4%	73.3%	-28.0%
C[C@H]1CN([C@@H](C)CO)C(=O)Cc2cc(NC(=O)Cc3cn(C)c4ccccc34)ccc2O[C@@H]1CN(C)S(=O)(=O)c1cn(C)cn1	nt	nt	nt	0.8%	-0.9%	216.6%
Cc1occc1C(=O)O/N=C(\N)c1ccc(Cl)cc1	2.5%	135.9*	66.1*	-20.8%	-19.9%	-24.9%
CCOC(=O)CCn1nc(-c2ccccc2)cc1N	-0.6%	39.1*	35.4*	5.1%	17.8%	3.4%
CCC(c1nnnn1CCc1ccccc1)N(Cc1ccco1)Cc1cc2cccc(C)c2[nH]c1=O (stereo not drawn)	?	-1.5	8.4	0.1%	-8.4%	18.5%
CCn1cc(C(=O)NCCCOC(C)C)c(=O)c2cc(S(=O)(=O)N(C)C3CCCCC3)ccc21	-0.1%	nt	nt	nt	nt	nt
COc1ccc(S(=O)(=O)N2CCC(C(=O)Oc3c(OC)cccc3OC)CC2)cc1OC	-8.3%	4.8	-4.5	3.8%	-20.6%	147.0%
O=Cc1ccc(OCc2ccccn2)cc1	-6.2%	39.5*	21.5*	-12.2%	-2.2%	-20.0%
Cc1ccnc(NC(=O)c2cc3ccccc3oc2=O)c1	-7.2%	121.6*	27.1*	4.1%	0.6%	-28.6%
O=C(C[C@H]1CC[C@H]2[C@@H](COC[C@@H](O)CN2Cc2cc(F)ccc2F)O1)NCc1ccc(Cl)cc1	nt	nt	nt	nt	-0.3%	nt
COc1ccc(C(=O)Oc2ccc3c(c2)OCO3)cc1OC	?	74.6*	30.5*	-3.0%	1.6%	0.6%
CC(=O)c1cccc(OCc2cc(C(=O)NCCC3=CCCCC3)no2)c1	-2.9%	101.1*	42.2*	-1.8%	-3.6%	-3.4%
Cc1ccc(C)c(OCc2cc(C(=O)NC3CCN(Cc4ccccc4)CC3)no2)c1	-0.4%	22.6	29.2*	-2.5%	-7.8%	111.0%
